Data published in PubChem BioAssay AID1159580 (chemical genetic matrix, 2015).
About 2,000 (36%) of roughly 5,500 compounds were called active. Not shown: some 18% with an inconclusive outcome. No stated cut-off is given here; in the data, active means normalized growth mostly below about 0.91 (no sharp cut-off); inconclusive means no clear call, values can overlap the other calls; inactive means mostly above about 0.92. Some of the results follow.

Assay: chemical genetic growth profiling, strain panel (AID 1159580);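 further: tested at 20 µM; growth read once vehicle control cultures reached saturation at 30 °C; 1 = growth at the plate median or of vehicle wells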
Conditions: growth OD

Measured: normalized growth

CO[C@@H]1[C@@H](OC(N)=O)[C@@H](O)[C@H](Oc2ccc3c(O)c(NC(=O)c4ccc(O)c(CC=C(C)C)c4)c(=O)oc3c2C)OC1(C)C
inactive: S. cerevisiae deletion strains, locus YJR043C, strain POL32, stronger effect = lower value 1 | S. cerevisiae deletion strains, locus YJR066W, strain TOR1, stronger effect = lower value 0.896 | S. cerevisiae deletion strains, locus YJR075W, strain HOC1, stronger effect = lower value 1.02 | S. cerevisiae deletion strains, locus YKL009W, strain mrt4, stronger effect = lower value 0.96 | S. cerevisiae deletion strains, locus YKL085W, strain MDH1 (second series), stronger effect = lower value 0.949 | S. cerevisiae deletion strains, locus YKL085W, strain MDH1, stronger effect = lower value 0.949 | S. cerevisiae deletion strains, locus YKL160W, strain elf1, stronger effect = lower value 1.03 | S. cerevisiae deletion strains, locus YKL190W, strain CNB1, stronger effect = lower value 0.993 | S. cerevisiae deletion strains, locus YKR001C, strain vps1, stronger effect = lower value 0.99 | S. cerevisiae deletion strains, locus YKR026C, strain gcn3, stronger effect = lower value 1.04 | S. cerevisiae deletion strains, locus YKR091W, strain srl3, stronger effect = lower value 1.03 | S. cerevisiae deletion strains, locus YLL001W, strain dnm1, stronger effect = lower value 1.04 | S. cerevisiae deletion strains, locus YLL026W, stronger effect = lower value 1.04 | S. cerevisiae deletion strains, locus YLL041C, strain sdh2, stronger effect = lower value 1.02 | S. cerevisiae deletion strains, locus YLR027C, strain aat2, stronger effect = lower value 1.03 | S. cerevisiae deletion strains, locus YLR039C, strain RIC1, stronger effect = lower value 0.962 | S. cerevisiae deletion strains, locus YLR058C, strain SHM2, stronger effect = lower value 1.01 | S. cerevisiae deletion strains, locus YLR102C, strain apc9, stronger effect = lower value 0.993 | S. cerevisiae deletion strains, locus YLR221C, strain rsa3, stronger effect = lower value 1.02 | S. cerevisiae deletion strains, locus YLR258W, strain gsy2, stronger effect = lower value 1.03 | S. cerevisiae deletion strains, locus YLR262C, strain YPT6 (second series), stronger effect = lower value 1.02 | S. cerevisiae deletion strains, locus YLR262C, strain YPT6, stronger effect = lower value 0.968 | S. cerevisiae deletion strains, locus YLR268W, strain sec22, stronger effect = lower value 0.955 | S. cerevisiae deletion strains, locus YLR320W, strain mms22, stronger effect = lower value 1.04 | S. cerevisiae deletion strains, locus YLR330W, strain CHS5, stronger effect = lower value 1.03 | S. cerevisiae deletion strains, locus YLR342W, strain FKS1 (second series), stronger effect = lower value 1.04 | S. cerevisiae deletion strains, locus YLR342W, strain FKS1, stronger effect = lower value 1.03 | S. cerevisiae deletion strains, locus YLR357W, strain rsc2, stronger effect = lower value 1.05 | S. cerevisiae deletion strains, locus YLR370C, strain arc18, stronger effect = lower value 1.03 | S. cerevisiae deletion strains, locus YLR371W, strain rom2, stronger effect = lower value 0.979 | S. cerevisiae deletion strains, locus YLR384C, strain iki3, stronger effect = lower value 1.04 | S. cerevisiae deletion strains, locus YLR418C, strain cdc73, stronger effect = lower value 1 | S. cerevisiae deletion strains, locus YML016C, strain PPZ1, stronger effect = lower value 1.02 | S. cerevisiae deletion strains, locus YML032C, strain rad52, stronger effect = lower value 0.99 | S. cerevisiae deletion strains, locus YML120C, strain ndi1, stronger effect = lower value 1.02 | S. cerevisiae deletion strains, locus YML124C, strain tub3, stronger effect = lower value 1 | S. cerevisiae deletion strains, locus YMR058W, strain fet3, stronger effect = lower value 1.03 | S. cerevisiae deletion strains, locus YMR078C, strain ctf18, stronger effect = lower value 0.997 | S. cerevisiae deletion strains, locus YMR125W, strain sto1, stronger effect = lower value 1.02 | S. cerevisiae deletion strains, locus YMR129W, stronger effect = lower value 1.03 | S. cerevisiae deletion strains, locus YMR205C, strain PFK2, stronger effect = lower value 1.05 | S. cerevisiae deletion strains, locus YMR223W, strain ubp8, stronger effect = lower value 1.03 | S. cerevisiae deletion strains, locus YMR231W, strain pep5, stronger effect = lower value 1.03 | S. cerevisiae deletion strains, locus YMR307W, strain GAS1, stronger effect = lower value 1.02 | S. cerevisiae deletion strains, locus YNL067W, strain RPL9B, stronger effect = lower value 0.989 | S. cerevisiae deletion strains, locus YNL071W, strain lat1, stronger effect = lower value 1.04 | S. cerevisiae deletion strains, locus YNL128W, strain TEP1, stronger effect = lower value 0.945 | S. cerevisiae deletion strains, locus YNL183C, strain NPR1, stronger effect = lower value 0.847 | S. cerevisiae deletion strains, locus YNL209W, strain ssb2, stronger effect = lower value 1.04 | S. cerevisiae deletion strains, locus YNL233W, strain BNI4, stronger effect = lower value 1.02 | S. cerevisiae deletion strains, locus YNL248C, strain rpa49, stronger effect = lower value 1.02 | S. cerevisiae deletion strains, locus YNL250W, strain rad50, stronger effect = lower value 0.956 | S. cerevisiae deletion strains, locus YNL271C, strain bni1, stronger effect = lower value 0.986 | S. cerevisiae deletion strains, locus YNL298W, strain CLA4, stronger effect = lower value 0.997 | S. cerevisiae deletion strains, locus YNL307C, strain MCK1, stronger effect = lower value 0.991 | S. cerevisiae deletion strains, locus YNL322C, strain KRE1 (second series), stronger effect = lower value 1.01 | S. cerevisiae deletion strains, locus YNR049C, strain mso1, stronger effect = lower value 1.04 | S. cerevisiae deletion strains, locus YNR052C, strain pop2, stronger effect = lower value 0.978 | S. cerevisiae deletion strains, locus YOL006C, strain TOP1, stronger effect = lower value 0.965 | S. cerevisiae deletion strains, locus YOL012C, strain htz1 1 | S. cerevisiae deletion strains, locus YOL147C, strain pex11, stronger effect = lower value 1.01 | S. cerevisiae deletion strains, locus YOR001W, strain rrp6, stronger effect = lower value 0.979 | S. cerevisiae deletion strains, locus YOR061W, strain CKA2, stronger effect = lower value 1.01 | S. cerevisiae deletion strains, locus YOR069W, strain VPS5, stronger effect = lower value 1.01 | S. cerevisiae deletion strains, locus YOR070C, strain gyp1, stronger effect = lower value 1.03 | S. cerevisiae deletion strains, locus YOR080W, strain dia2, stronger effect = lower value 1.04 | S. cerevisiae deletion strains, locus YOR083W, strain WHI5, stronger effect = lower value 1.03 | S. cerevisiae deletion strains, locus YOR106W, strain vam3, stronger effect = lower value 1.02 | S. cerevisiae deletion strains, locus YOR136W, strain idh2, stronger effect = lower value 1 | S. cerevisiae deletion strains, locus YOR144C, strain elg1, stronger effect = lower value 1 | S. cerevisiae deletion strains, locus YOR184W, strain ser1, stronger effect = lower value 0.987 | S. cerevisiae deletion strains, locus YOR231W, strain MKK1, stronger effect = lower value 0.882 | S. cerevisiae deletion strains, locus YOR265W, strain rbl2, stronger effect = lower value 1.02 | S. cerevisiae deletion strains, locus YOR270C, strain vph1, stronger effect = lower value 0.927 | S. cerevisiae deletion strains, locus YOR290C, strain snf2, stronger effect = lower value 1.05 | S. cerevisiae deletion strains, locus YOR316C, strain cot1, stronger effect = lower value 0.987 | S. cerevisiae deletion strains, locus YPL051W, strain arl3, stronger effect = lower value 1.05 | S. cerevisiae deletion strains, locus YPL055C, strain LGE1, stronger effect = lower value 0.991 | S. cerevisiae deletion strains, locus YPL078C, strain atp4, stronger effect = lower value 1.02 | S. cerevisiae deletion strains, locus YPL106C, strain sse1, stronger effect = lower value 1.05 | S. cerevisiae deletion strains, locus YPL240C, strain hsp82, stronger effect = lower value 1.02 | S. cerevisiae deletion strains, locus YPL256C, strain CLN2, stronger effect = lower value 0.861 | S. cerevisiae deletion strains, locus YPR119W, strain clb2, stronger effect = lower value 1.01 | S. cerevisiae deletion strains, locus YPR141C, strain kar3, stronger effect = lower value 0.962 | S. cerevisiae deletion strains, locus YPR163C, strain tif3, stronger effect = lower value 0.996 | S. cerevisiae deletion strains, locus YPR167C, strain met16, stronger effect = lower value 0.999 | S. cerevisiae deletion strains, strain wtn01, stronger effect = lower value 0.984 | S. cerevisiae strains, strain wild type, stronger effect = lower value 1.02
active: S. cerevisiae deletion strains, locus YKL068W, stronger effect = lower value 0.925 | S. cerevisiae deletion strains, locus YLR113W, strain HOG1, stronger effect = lower value 0.793
